HPGD block – inhibitors of human 15-hydroxyprostaglandin dehydrogenase (HPGD). purified HPGD, NADH fluorescence kinetic, PGE2 substrate. Potency, µM, hits mostly inhibitors. hit rate 4.3% among 150,000; active = well fitted inhibition curve with a large enough effect, not every such curve was filed as active; inconclusive = small, poorly fitted or top-dose-only effect, or another doubt; inactive = no such curve, though single readings can be large or run the other way
Target sequence (P15428 whole entry, looked up): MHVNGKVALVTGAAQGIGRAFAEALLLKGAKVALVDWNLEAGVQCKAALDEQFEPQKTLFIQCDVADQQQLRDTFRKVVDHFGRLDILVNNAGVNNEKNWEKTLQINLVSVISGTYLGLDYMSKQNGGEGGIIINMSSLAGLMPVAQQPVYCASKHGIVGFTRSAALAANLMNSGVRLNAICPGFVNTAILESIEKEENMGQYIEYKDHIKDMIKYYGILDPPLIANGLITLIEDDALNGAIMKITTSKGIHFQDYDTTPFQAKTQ
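20 nM HPGD preincubated 15 min at room temperature with compound in 50 mM Tris-HCl pH 8, 0.01% Tween 20. Started with 1 mM NAD+ and 30 uM prostaglandin E2; NADH fluorescence (360/450 nm) read 5 times over 30-s intervals, last minus first.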
IMPase Li cell – IMPase inhibition in cells with lithium potentiation | hit rate 0.35% among 210,000 | CHO-M1 cells, IP1 TR-FRET (IP-One), carbachol + lithium | Potency, µM (doses to about 59.4 µM), most hits filed as inhibitors;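 note: IP1 builds up when IMPase is blocked and the TR-FRET signal falls; nearly all actives have a fitted effect of over 50% in size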
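Lithium-sensitised IP1 accumulation assay; M1-expressing CHO cells treated 30 min at 37C with compound. Competitive antibody detection by time-resolved FRET followed a 10 min room-temperature lysis step.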
ALDH1A1 block – inhibitors of human aldehyde dehydrogenase 1A1; P00352; Purified ALDH1A1, NADH fluorescence, propionaldehyde substrate; Potency, µM (series often up to 75.3 µM), most hits filed as inhibitors; hit rate 7.3% among 220,000; active = well fitted inhibition curve with a large enough effect, not every such curve was filed as active; inconclusive = small, poorly fitted or top-dose-only effect, or another doubt; inactive = no such curve, though single readings can be large or run the other way
Target sequence (P00352 whole entry, looked up): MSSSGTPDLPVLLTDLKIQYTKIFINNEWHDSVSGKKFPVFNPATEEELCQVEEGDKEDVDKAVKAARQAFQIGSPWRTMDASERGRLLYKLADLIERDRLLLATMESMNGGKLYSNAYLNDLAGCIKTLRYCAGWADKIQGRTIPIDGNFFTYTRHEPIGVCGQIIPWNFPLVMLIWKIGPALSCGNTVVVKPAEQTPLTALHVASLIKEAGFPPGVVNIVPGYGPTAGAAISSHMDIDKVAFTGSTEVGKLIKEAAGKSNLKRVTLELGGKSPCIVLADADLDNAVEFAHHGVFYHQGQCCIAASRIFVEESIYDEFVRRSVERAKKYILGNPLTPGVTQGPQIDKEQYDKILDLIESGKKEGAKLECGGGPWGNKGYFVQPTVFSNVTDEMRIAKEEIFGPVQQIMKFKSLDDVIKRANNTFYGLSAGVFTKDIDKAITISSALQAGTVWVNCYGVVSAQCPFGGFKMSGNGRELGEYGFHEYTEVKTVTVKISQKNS
PNC inhibitor – inhibitors of perinucleolar compartment assembly | PC3M PTB-GFP, PNC prevalence imaging, 16 h; hits give low values | activity change (PNC), negative = inhibition, % at 10 µM | hit rate 3.1% among 140,000 | AID 2417;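 active = readout at or below -70, meaning at least 70% loss of cells showing the perinucleolar compartment, a nuclear body marking cancer cells; inconclusive = readout between -30 and a set limit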
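Compounds are pinned in duplicate onto adhered PC3M cells stably expressing GFP-tagged PTB and incubated 16 h at 37 C. Cells are then fixed, nuclei stained with Hoechst, and PNC-positive cells counted.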
IMPase inh – IMPase inhibition in cells | P97697 | CHO-M1 cells, IP1 accumulation, HTRF TR-FRET ratio | inhibition (IP1 accumulation), % at 46.1 µM | 120,000 tested, under 10 active | AID 901; active = well fitted curve in the direction sought with a large enough effect in the signal ratio, not every such curve was filed as active; inconclusive = small, poorly fitted or top-dose-only effect, or a change in a side signal; inactive = no such curve, though single readings can be large or run the other way; the % refers to the signal ratio;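 note: cells stimulated with carbachol in lithium chloride buffer; higher means more IMPase inhibition seen as more IP1 and lower FRET ratio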
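CHO-M1, 2000 cells/well, cultured 16–30 h; cpd up to 46 uM; carbachol (50 uM solution, stimulation buffer w/ 50 mM LiCl, pH 7.4), 30 min 37C; IP-One TR-FRET, 10 min RT; Ex 320/Em 665, 620; Hill-fit AC50.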
ALOX12 inhib – inhibitors of human 12-lipoxygenase (ALOX12); AID 1452; purified 12-hLO, xylenol orange hydroperoxide absorbance; hit rate 0.12% among 150,000; Potency, µM (top dose mostly 57.1 µM), actives largely listed as inhibitors; note: nearly all actives have a fitted effect of over 55% in size
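Xylenol orange chromogenic assay: hydroperoxide from 12hLO oxidises Fe(II), giving red-shifted Fe(III)-XO absorbance. Conditions: 150 nM enzyme, 40 uM arachidonic acid, 25 mM Hepes pH 7.0, 0.01% Triton X-100, 30 min, room temperature.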
Numbers stand for hits; i = inactive; ? = inconclusive; nt = no result shown; ! = a repeat was not active; [ ] = dose if it differs, or a comment. Sampled rows, rich in hits. Any-hit rate of the full collection: about 11%. Unless noted, calls come from the whole dose curve; as a rule, active = well fitted curve in the direction sought with a large enough effect; inconclusive = small, poorly fitted or top-dose-only effect, or another doubt; inactive = no such curve, though single readings can be large; an effect the other way counts as inactive or inconclusive.

SMILES	HPGD block	IMPase Li cell	ALDH1A1 block	PNC inhibitor	IMPase inh	ALOX12 inhib
CCC(Oc1ccccc1)C(=O)Nc1nc2c(s1)C(=O)CC(C)(C)C2 (centres undefined)	i	i	13µM	i	i	i
COC(=O)c1ccc(NC(=O)CNc2ccccc2)cc1	nt	i	22µM	nt	nt	nt
Cc1ccc(S(=O)(=O)NCCSCc2ccco2)cc1	nt	i	20µM	nt	nt	nt
CN(C)CCNc1cnn(-c2ccccc2)c(=O)c1Cl	nt	i	i	nt	nt	nt
O=C(Nc1ccc2c(c1)OCCO2)c1ccc(Cl)c(S(=O)(=O)N2CCOCC2)c1	i	i	5.01µM	i	i	i
Cn1nc(C(=O)NCc2ccc(F)cc2)c2ccccc2c1=O	i	i	i	i	i	i
C[C@H]1CS(=O)(=O)CCN1/N=C\c1ccc([N+](=O)[O-])o1	i	i	?	nt	i	i
CCS(=O)(=O)Nc1ccc(C(=O)c2ccccc2)cc1	0.282µM	i	i	i	i	i
O=C(O)CC1S/C(=N/N=C/c2ccc(-c3ccc(Cl)c([N+](=O)[O-])c3)o2)NC1=O (centres undefined)	nt	i	?	nt	nt	nt
C[N+](C)(C)CCO	i	i	i	nt	i	i
COc1ccc(CN2C=C3C(=O)C(C)(OC(=O)CCc4ccccc4)C(=O)C=C3C=C2c2ccc(C#N)cc2)cc1 (centres undefined)	i	i	3.55µM	nt	nt	i[11.4 µM]
O=C(Oc1ccc2ccccc2c1Cl)N1CCCC1	i	i	i	-89	i	i
COCCNC(=O)[C@H](C)[C@H]1C[C@]1(C)[C@H](NC(=O)OCc1ccccc1)c1ccccc1	i	i	28.2µM!	i	nt	i
CSc1cccc(NC(=O)CN2C(=O)c3ccccc3S2(=O)=O)c1	i	i	?	i	i	i
COC(=O)c1c(NC(=O)C2c3ccccc3Oc3ccccc32)sc2c1CCC(C)C2 (centres undefined)	nt	nt	nt	nt	i	nt
COc1ccc(C(=O)OCC(=O)NCC2CCCO2)cc1S(=O)(=O)N1CCCc2ccccc21 (centres undefined)	nt	i	i	nt	nt	nt
O=C(NNC(=S)Nc1ccccc1)Nc1ccccc1	nt	i	14µM	nt	nt	nt
N#CC1=C(N)Nc2ncnn2C1c1ccccc1 (centres undefined)	i	i	i	i	nt	i
COCCCNC(=O)CCCn1c(=O)[nH]c2ccccc2c1=O	i	i	i	?	i	i
COC(=O)[C@@]1(Cc2ccccc2)[C@H]2c3cc(C(=O)N(C)C)n(Cc4ccc(O)c(OC)c4)c3C[C@H]2CN1C(=O)c1ccccc1	i	i	i	nt	nt	i
CCNC(=O)N1C(=O)C2(OCCO2)c2cc(Br)ccc21	i	i	i	i	i	i
COc1ccccc1-n1c(SCC(N)=O)nnc1-c1ccc(S(=O)(=O)N2CCCCC2)cc1	i	i	4.5µM	i	i	i
Cc1[nH]c2ccccc2c1-c1cc(-c2cc(-c3c(C)[nH]c4ccccc34)on2)no1	i	i	i[13.5 µM]	nt	nt	i[11.4 µM]
CCOc1ccccc1C(=O)Nc1ccc(S(=O)(=O)Nc2onc(C)c2C)cc1	nt	nt	nt	nt	i	nt
O=C(CN1CCN(CC(=O)Nc2ccccc2C(F)(F)F)CC1)Nc1ccccc1F	i	i	25.1µM	?	i	i
SMILES	HPGD block	IMPase Li cell	ALDH1A1 block	PNC inhibitor	IMPase inh	ALOX12 inhib
Cn1c(N)c(C(=O)COC(=O)c2cncc(Br)c2)c(=O)n(C)c1=O	nt	i	11µM	nt	nt	nt
Cc1nc2ncnn2c(N2CCCC(C(=O)Nc3ccc4c(c3)CCC4)C2)c1C (centres undefined)	28µM	i	?	i	i	i
CC1=C/C(=N\NC(=S)Nc2cccnc2)CC(C)(C)C1	nt	i	11.9µM	nt	nt	nt
CN(C)c1ncc2nc(-c3cccs3)c(=O)n(CCC#N)c2n1	nt	i	?	nt	nt	nt
COc1ccccc1NC(=S)NC(=O)CCCOc1ccc(Cl)cc1Cl	i	i	11µM	i	i	?
COc1ccc(-c2n[nH]c(=S)n2C2CCCCC2)cc1	17.8µM	i	?	?	i	i
CCOCCCNC(=O)c1ccccc1SCC	?	i	i	i	nt	i
CCCCc1nnc(SCCSc2nnc(CCCC)n2N)n1N	i	i	18µM	i	i	i
O=C1CN(C(=O)c2cc([N+](=O)[O-])ccc2Cl)C(c2ccc(F)cc2)c2cc(F)ccc2N1 (centres undefined)	i	i	i	i	nt	i
CC1(C)O[C@@H]2[C@@H](O1)C(c1ccccc1)(c1ccccc1)OP(=O)(O)OC2(c1ccccc1)c1ccccc1	i	i	i	nt	nt	nt
CCOc1cccc(C2c3c(oc4ccc(F)cc4c3=O)C(=O)N2c2cc(C)ccn2)c1 (centres undefined)	nt	nt	nt	nt	i	nt
Cc1cnc(NC(=O)COc2cccc3c2OC(C)(C)C3)s1	i	i	i	-95	i	i
CC(C)c1ccc(C2C3CSCC=C3C(C#N)=C(N)C2(C#N)C#N)cc1 (centres undefined)	?	i	15.8µM	i	i	i
N#CC1=C(N)SC(N)=C(C#N)C1c1cccc(Oc2ccccc2)c1	22µM	i	10µM	?	i	i
C[C@H]1O[C@@H](O[C@H]2[C@@H](O)C[C@H](O[C@H]3[C@@H](O)C[C@H](O[C@H]4CC[C@@]5(C)[C@H](CC[C@@H]6[C@@H]5C[C@@H](O)[C@]5(C)[C@@H](C7=CC(=O)OC7)CC[C@]65O)C4)O[C@@H]3C)O[C@@H]2C)C[C@H](O)[C@@H]1O	i	i	i	-90	i	i
CCOC(=O)N1CCN(C(=O)c2ccc3c(=O)n(-c4cc(OC)ccc4OC)c(=S)[nH]c3c2)CC1	nt	i	i	nt	nt	nt
NC(=O)c1ccc(-c2nc(-c3ccc4c(c3)OCO4)c(-c3ccccn3)[nH]2)cc1	?	2.51µM!	?	nt	i	i
COc1ccccc1CNC(=O)c1ccoc1C	i	i	?	i	i	i
COC(=O)N1CCC2(CC1)CN(c1cccc(-c3ccccc3)c1)C2	?	i	?	nt	nt	i
Cc1cccc(NC(=O)CN2NS(=O)(=O)c3ccccc3C2=O)c1	i	i	10µM	?	i	i
CCCc1[nH]nc2c1C(c1cc(OC)cc(OC)c1)C(C#N)=C(N)O2 (centres undefined)	i	i	i	i	i	i
Cc1cc(/C=C2/SC(=S)N(c3ccc([N+](=O)[O-])cc3)C2=O)c(C)n1-c1cccnc1	?	i	1.26µM	i	nt	i
C[C@@]12CCC(=O)C=C1CC[C@H]1[C@H]3CC[C@](O)(C(=O)CO)[C@]3(C)CC(=O)[C@@H]12	i	i	i	nt	i	i
COCCCNC(=O)/C(C#N)=C1\N=C(NC(=O)c2cccs2)c2ccccc21	nt	nt	4µM	nt	nt	nt
COc1cccc(C2C3(C#N)C(N)=NC(OC)(OC)C23C#N)c1 (centres undefined)	i	i	i	i	i	i
CCOc1cc(/C=C(\C#N)C(N)=O)ccc1OS(=O)(=O)c1ccccc1	i	i	13µM	i	nt	i
COc1cc2c(cc1OC)C(c1cc(OC)c(O)c(OC)c1)CC(=O)N2 (centres undefined)	nt	nt	nt	nt	i	nt
COc1cccc(-c2cc3nc4c(c(N5CCC6(CC5)OCCO6)n3n2)CCC4)c1	nt	i	?	nt	nt	nt
COC(=O)c1ccc(Nc2cc(C)nc3ncnn23)cc1	nt	nt	i	i	i	i
O=C(COc1ccc(Cl)cc1Cl)NN1C(=O)/C(=C\c2ccc(Cl)cc2)SC1=S	nt	i	i	nt	nt	nt
